Compound activity (PubChem)
This is a sample that favours compounds with a hit; in the whole collection about 1.7% have one here.
ATG4B inhibitor: ATG4B protease inhibitors, primary screen, biochemical, fluorescence, uHTS. Cysteine protease ATG4B (Homo sapiens), Q9Y4P1. ATG4B cleavage of LC3-PLA2, NBD-HPC fluorescence, 1 h. inhibition, % at 8.33 µM. 340,000 compounds, 0.51% hits. AID 504462, 2011
SUMO1-SIM PPI: modulators of SUMO1 protein-protein interactions, primary screen, biochemical, uHTS; Small ubiquitin-related modifier 1 (Homo sapiens), P63165; SUMO1 binding to a labelled peptide, TR-FRET, 1 h; inhibition, % at 20 µM; 360,000 compounds, 0.33% hits; AID 602429, 2012; in the data active = inhibition above about 37%
Neddylation inh: inhibitors of cullin neddylation, primary screen, biochemical, TR-FRET, uHTS, NAE and Ubc12; inhibition, % at 25 µM; 360,000 compounds, 0.58% hits; in the data active = inhibition above about 36%
Rin1-Abl PPI inh: inhibitors of Rin1-Abl protein binding, primary screen, biochemical, TR-FRET; inhibition, % at 7.35 µM; 360,000 compounds, 0.4% hits; in the data active = inhibition above about 5%, passing the limit was not always enough
Target sequence (P00519 whole entry, looked up): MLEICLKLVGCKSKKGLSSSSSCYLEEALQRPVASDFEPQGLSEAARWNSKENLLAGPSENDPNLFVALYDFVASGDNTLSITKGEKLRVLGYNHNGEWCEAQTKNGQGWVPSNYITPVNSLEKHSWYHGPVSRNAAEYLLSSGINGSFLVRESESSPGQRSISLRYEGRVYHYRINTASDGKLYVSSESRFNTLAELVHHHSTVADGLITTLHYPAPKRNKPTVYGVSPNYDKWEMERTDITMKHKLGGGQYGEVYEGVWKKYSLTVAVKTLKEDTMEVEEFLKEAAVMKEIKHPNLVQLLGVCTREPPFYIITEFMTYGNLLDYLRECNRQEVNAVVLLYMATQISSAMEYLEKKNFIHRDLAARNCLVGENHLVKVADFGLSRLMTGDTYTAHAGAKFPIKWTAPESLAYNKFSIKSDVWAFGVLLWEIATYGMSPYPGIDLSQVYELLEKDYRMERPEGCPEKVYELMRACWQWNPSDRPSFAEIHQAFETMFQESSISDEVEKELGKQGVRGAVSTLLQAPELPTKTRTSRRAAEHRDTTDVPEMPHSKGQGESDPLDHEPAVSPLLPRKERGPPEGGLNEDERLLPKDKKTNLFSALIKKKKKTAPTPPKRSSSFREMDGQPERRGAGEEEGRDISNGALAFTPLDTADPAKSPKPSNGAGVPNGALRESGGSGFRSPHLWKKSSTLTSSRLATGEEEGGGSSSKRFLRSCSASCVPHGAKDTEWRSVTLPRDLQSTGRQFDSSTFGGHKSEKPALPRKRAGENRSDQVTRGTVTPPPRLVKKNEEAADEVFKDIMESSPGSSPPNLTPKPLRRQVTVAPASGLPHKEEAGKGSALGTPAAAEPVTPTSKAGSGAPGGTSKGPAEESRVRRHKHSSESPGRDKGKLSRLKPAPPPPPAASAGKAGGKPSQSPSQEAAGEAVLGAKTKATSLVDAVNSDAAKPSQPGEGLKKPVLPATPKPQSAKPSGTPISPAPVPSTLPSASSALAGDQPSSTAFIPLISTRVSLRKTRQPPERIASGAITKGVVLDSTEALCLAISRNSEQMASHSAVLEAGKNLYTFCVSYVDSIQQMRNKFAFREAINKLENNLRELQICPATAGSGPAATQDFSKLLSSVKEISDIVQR
Target sequence (Q13671 whole entry, looked up): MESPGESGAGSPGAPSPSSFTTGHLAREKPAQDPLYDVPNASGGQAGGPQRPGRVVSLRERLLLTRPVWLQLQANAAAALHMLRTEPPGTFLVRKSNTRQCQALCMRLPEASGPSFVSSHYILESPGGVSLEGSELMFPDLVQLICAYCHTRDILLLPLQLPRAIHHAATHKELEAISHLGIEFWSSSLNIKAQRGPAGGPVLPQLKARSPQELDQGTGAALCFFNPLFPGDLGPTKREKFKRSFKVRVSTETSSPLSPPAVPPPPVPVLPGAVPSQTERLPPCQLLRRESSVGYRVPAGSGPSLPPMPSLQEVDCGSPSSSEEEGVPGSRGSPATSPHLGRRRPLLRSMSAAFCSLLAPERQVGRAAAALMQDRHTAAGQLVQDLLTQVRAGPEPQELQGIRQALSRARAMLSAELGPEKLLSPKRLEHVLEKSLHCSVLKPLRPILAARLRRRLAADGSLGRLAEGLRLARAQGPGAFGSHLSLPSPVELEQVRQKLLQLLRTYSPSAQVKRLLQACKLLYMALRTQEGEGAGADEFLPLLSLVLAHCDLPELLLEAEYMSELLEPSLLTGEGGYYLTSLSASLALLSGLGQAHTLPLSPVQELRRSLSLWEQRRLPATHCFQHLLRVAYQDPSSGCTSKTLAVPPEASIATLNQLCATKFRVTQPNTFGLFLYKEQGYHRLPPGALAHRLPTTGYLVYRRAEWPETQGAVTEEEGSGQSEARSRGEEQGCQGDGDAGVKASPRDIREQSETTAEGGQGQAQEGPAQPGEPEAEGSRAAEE
Neddyl inh conf: blockade of NEDD8 conjugation to cullin – biochemical, TR-FRET, single concentration, confirmation; shares compounds with Neddylation inh; TR-FRET cullin neddylation biochemical assay; calls only at 25 µM; 1,800 compounds, 13% hits; AID 652217, 2013;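 note: neddylation substrate is the cullin 1 ring ligase complex with SKP2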
Starred values were filed as active, the others as inactive; i = inactive; x = no result given; + = active, no number. Cut-off read from the data, not from the text of the source, unless noted: active = inhibition above about 40%; inactive = the rest.

SMILES	ATG4B inhibitor	SUMO1-SIM PPI	Neddylation inh	Rin1-Abl PPI inh	Neddyl inh conf
COC(=O)c1cc(NC(=O)c2c(-c3ccccc3)noc2C)ccc1N1CCOCC1	-6	-1	38*	-1	i
O=C(O)c1ccc(/C=N/NC(=O)c2cc3c(ccc4ccccc43)o2)cc1	-4	15	43*	-3	i
CCC(=O)c1ccc(OCC(=O)Nc2nc(C)cs2)cc1	-16	2	8	-1	x
CCCc1c(C)[nH]c2nc3ccccc3n2c1=O	-2	16	46*	0	i
CC1(C(=O)NS(=O)(=O)c2cccc(Cl)c2)CCN1C(=O)CCc1ccccc1 (centres undefined)	x	9	2	0	x
N=C1/C(=C\c2ccc(Br)o2)C(=O)N=C2SC(CC(=O)N3CCCCC3)=NN12	39	46*	-4	3	x
Cc1cc2cc(C)c(NCCNC(=O)c3ccccc3F)nc2cc1C	-5	0	21	-1	x
Cc1ccc(-c2ccc(/C=N\NC(=O)c3cc4c(ccc5ccccc54)o3)o2)cc1[N+](=O)[O-]	3	-4	0	-1	x
c1ccc(-c2cc3c(-n4cccc4)ncnc3o2)cc1	-1	-12	38*	-7	i
Cc1ccc(-n2c(O)c(/C=N/NC(=O)C3COc4ccccc4O3)c3ccccc3c2=O)cc1 (centres undefined)	19	3	44*	-5	i
COc1ccc(C=CC(=O)c2ccc(OCc3ccccc3)c(OC)c2)cc1OC	x	-16	-2	4	x
COc1ccc2ccc(OC)c(/C=N/NC(=O)c3cc4ccccc4o3)c2c1	x	-8	x	1	x
O=C1NC[C@@H](Cc2ccc(O)cc2)N(CCc2cc(C(F)(F)F)cc(C(F)(F)F)c2)C1=O	x	67*	3	x	x
CCN(Cc1nc2ccccc2c(=O)[nH]1)C(=O)COc1ccccc1Cc1ccccc1	-4	2	-1	-1	x
Nc1cnn(Cc2ccc(F)cc2)c1	-4	1	9	3	x
CC1(c2nnnn2-c2ccc3c(c2)OCCO3)CCC(=O)N1Cc1cccnc1 (centres undefined)	x	2	6	x	x
CSc1nc2nccc(-c3ccc4c(c3)OCO4)n2n1	0	-19	48*	-5	i
Cc1c(CCC(=O)O)c(=O)oc2c(C)c3occ(-c4ccc(Br)cc4)c3cc12	-1	52*	-42	2	x
COc1ccc2c(c1)C(CC(C)=O)N(c1ccc(-c3cccs3)cc1)C(c1ccsc1)=C2 (centres undefined)	x	-5	16	x	x
CC1Oc2ccc(C#N)cc2N(Cc2cccc(F)c2)C1=O (centres undefined)	x	0	-6	2	x
CC(C)(C)[C@H](N)C(=O)N[C@H]1CCC2C3CC=C4C[C@@H](O)CC[C@]4(C)C3CC[C@@]21C (some centres undefined)	-3	41*	-3	3	x
O=C(c1ccc(NS(=O)(=O)c2ccccc2)cc1)N1CCN(c2ccccc2)CC1	-8	1	5	3	x
COc1ccc(NC(=O)c2cc(-c3ccco3)on2)c(OC)c1	8	7	38	3	x
COCCCn1c(C)cc(C(=O)CN2c3cccc4cccc(c34)S2(=O)=O)c1C	-2	-11	37*	-1	i
COc1cccc2c1C(=O)c1c(O)c3c(c(O)c1C2=O)C[C@@](O)(C(=O)CO)C[C@@H]3OC1CC(N)C(O)C(C)O1 (some centres undefined)	-17	92*	-65	-10	x
SMILES	ATG4B inhibitor	SUMO1-SIM PPI	Neddylation inh	Rin1-Abl PPI inh	Neddyl inh conf
CCCOc1ccc2oc(=O)c3c(c2c1)CCCN3C(=O)CN1CCN(c2ncccn2)CC1	-7	-8	16	-5	x
COc1ccc2cc(C(=O)NCc3ccco3)c(=Nc3ccc(C(=O)O)cc3)oc2c1	-19	-17	-17	-2	x
Cc1cc(C)n2nc3ccccc3c2n1	-8	-1	42*	0	i
CCOC(=O)[C@]12CCCC=C1N(Cc1ccc3c(c1)OCO3)C(=O)[C@H](CC(=O)N1CCC(c3ccccc3)CC1)C2	x	6	-5	x	x
CCC1=NN2C(=N)/C(=C\c3cccn3-c3ccc(Cl)cc3)C(=O)N=C2S1	12	-17	-14	3	x
O=C(O)CN(c1ccccn1)S(=O)(=O)c1ccccc1	1	-4	42*	-3	i
C[C@@H]1CCCCO[C@@H](CN(C)C(=O)CCCN(C)C)[C@@H](C)CN([C@H](C)CO)C(=O)c2cc(N(C)C)ccc2O1	x	2	10	3	x
O=C(COC(=O)c1ccccc1OC(F)F)Nc1ccc2[nH]c(=O)[nH]c2c1	3	40*	4	2	x
Clc1cccc(N/N=C/c2ccc(N3CCOCC3)s2)c1	-16	-8	41*	-1	i
COc1ccc(-c2cc(C(=O)NCC(c3ccco3)N(C)C)c3ccccc3n2)cc1OC (centres undefined)	-9	-8	41*	-2	i
O=C(Cn1nc(-c2cccs2)ccc1=O)Nc1ccc(Br)cc1	-18	-16	-1	-1	x
COc1ccc(/C=C2\CCn3c2nc2cc(C(=O)O)ccc2c3=O)cc1OC	-4	-14	3	-3	x
NNC(=O)c1oc2nc(-c3ccccc3)cc(-c3ccccc3)c2c1N	-2	-27	41*	0	i
S=c1[nH]nc(-c2n[nH]c3c2CCC3)n1/N=C/C=C/c1ccco1	1	23	55*	1	x
Fc1cccc(Cc2c(-c3ccccc3)nc3c4ccccc4ccn23)c1	x	8	17	x	x
O=c1c[n+]([O-])c2ccccc2n1OCc1ccccn1	-11	12	37*	0	i
Cc1nn(Cc2ccccc2)c(C)c1CNC(=O)CN=C1NS(=O)(=O)c2ccccc21	1	-2	-8	1	x
CCOC(=O)c1sc2nccc(N(C)C)c2c1N=CNOCc1ccccc1	-7	-13	41*	-1	i
COC(=O)C1CCN(Cc2cn(-c3ccccc3)nc2-c2ccc3c(c2)OCO3)CC1	4	11	40*	1	i
N#Cc1ccc(/C=C(\C(=O)C(=O)O)c2ccc3ccccc3n2)cc1	1	-31	39*	0	i
C/C(=N\Nc1cc(C)nc(-c2ccccc2)n1)c1cccc([N+](=O)[O-])c1	3	48*	-6	6	x
CCN(CC)c1ncnc2c1ncn2[C@H]1CN(C2CCCC2)C[C@@H](CO)O1	x	4	2	2	x
CCCN(C)C1CN(Cc2cn(CCCC(=O)OC)nn2)S(=O)(=O)C1 (centres undefined)	x	2	3	x	x
CC1CCN(c2ccccc2NC(=O)c2cc3ccccc3o2)CC1	9	5	37*	-9	i
CCCCn1c(=NC(=O)c2ccc3c(c2)OCO3)c(C#N)cc2c(=O)n3cccc(C)c3nc21	3	-3	55*	-4	i
CCOC(=O)[C@]12CCCC=C1N(Cc1ccco1)C(=O)[C@H](CC(=O)NCCCCc1ccccc1)C2	x	7	-2	x	x
CCN(CC(=O)NC1CCS(=O)(=O)C1)S(=O)(=O)c1ccc(Cl)c(C(F)(F)F)c1 (centres undefined)	-7	-4	13	0	x
